These results are taken from PubChem BioAssay (Tox21).

Records with an inconclusive call do not appear. A call without a number means that no potency is given here. Active and inactive are the calls of the source. Unless noted, calls follow the shape of the full dose curve.

The first assay is described as follows: qHTS assay to identify small molecule agonists of the vitamin D receptor (VDR) signaling pathway - cell viability counter screen (AID 743224; active = well fitted cell-killing curve with a large enough effect in the repeat runs; also: nearly all actives have a fitted effect of over 50% in size). The conditions noted are these: VDR-bla HEK293T viability, CellTiter-Glo luminescence, 16 h; series mostly up to 62.6 µM. The essentials:
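VDR-bla cells were preincubated 4 h at 37C/5% CO2, then exposed to compounds for 16 h. After the 2 h room-temperature bla FRET read, CellTiter-Glo was added to the same wells and luminescence read after 30 min.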
Turning to `CCCc1c2oc(C(=O)O)cc(=O)c2cc2c(=O)cc(C(=O)O)n(CC)c12`, the Potency entry was “inactive”.
Still for that read-out and setting: the entry for `CN1CCN(c2c(F)cc3c(=O)c(C(=O)O)cn(CCF)c3c2F)CC1` is “inactive”; for `CC(C)Nc1nc(N)nc(Cl)n1` it is “inactive”; for `CC(=O)N[C@@H](CC(C)C)C(=O)O` it is “inactive”.
On to `CCCS(=O)c1ccc2nc(NC(=O)OC)[nH]c2c1` (stereo not given), for which the Potency entry is “inactive”.
On the same count and under the same terms, the entry for `COc1cc(Cl)ccc1Cl` is “inactive”.
With `O=C1N(c2ccccc2)c2ccccc2C1(Cc1ccncc1)Cc1ccncc1`, the Potency entry is “inactive”.
Still for that read-out and setting: the entry for `C1CCOC1` is “inactive”.

The next assay can be described thus: qHTS assay to identify small molecule antagonists of the vitamin D receptor (VDR) signaling pathway - cell viability counter screen (AID 743225; active = well fitted cell-killing curve with a large enough effect in the repeat runs; also: nearly all actives have a fitted effect of over 50% in size). The conditions noted are these: VDR-bla HEK293T viability, CellTiter-Glo luminescence, 16 h; series mostly up to 61 µM. In a few lines: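 Read-out: CellTiter-Glo luminescence measured 30 min after reagent addition at room temperature. Cells were VDR-bla HEK 293T exposed 16 h at 37C, 5% CO2, to compound with 3 nM final calcitriol agonist.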
As to `CN(CC1(C)CCCO1)S(=O)(=O)c1ccc(Cl)c(S(N)(=O)=O)c1` (stereo not given), the Potency entry was “inactive”.
Still for that read-out and setting: in the case of `OCc1ccccc1O` it was “inactive”.
The same measure, in the same setting: the entry for `CN1C(=O)CC(c2ccccc2)C1=O` (stereo not given) is “inactive”; for `Cc1c(C(=O)NCCO)[n+](=O)c2ccccc2n1[O-]` it is “inactive”; for `CCCCC1CCC(=O)O1` (stereo not given) it is “inactive”.
Same read-out and setting: in the case of `CCOc1ccc(NC(N)=O)cc1` it was “inactive”.
As to `NC/C=C/C(=O)O`, the Potency entry was “inactive”.
On the same count and under the same terms, in the case of `CCCCCCCCCC#N` it was “inactive”.
The same measure, in the same setting: in the case of `CCCCC(=O)O[C@]1(C(=O)CO)[C@H](C)C[C@H]2[C@@H]3CCC4=CC(=O)C=C[C@]4(C)[C@@]3(F)[C@@H](O)C[C@@]21C` it was “inactive”; in that of `CCCCc1ccc2nc(NC(=O)OC)[nH]c2c1`, “inactive”.
For `CC(C)CC(=O)OCc1ccccc1`, the Potency result was “inactive”.
Same read-out and setting: in the case of `CC/C=C\CCOC(=O)C(C)C` it was “inactive”; in that of `CN(CCCN1c2ccccc2CCc2ccccc21)CC(=O)c1ccc(Cl)cc1`, “inactive”.
Same read-out and setting: the entry for `CCCCNc1ccc(C(=O)OCCN(CC)CC)cc1` is “inactive”.
On the same count and under the same terms, in the case of `CCOC(=O)NCCC[Si](OCC)(OCC)OCC` it was “inactive”; in that of `Cc1ccc([N+](=O)[O-])c(N)c1`, “inactive”.
As for `N#Cc1ccc(C(c2ccc(C#N)cc2)n2cncn2)cc1`, the Potency result was “inactive”.
Same read-out and setting: the entry for `NC(=O)NS(=O)(=O)c1ccc(Cl)cc1` is “inactive”; for `CCCCCCCCOC(=O)CCCCCCCCC(=O)OCCCCCCCC` it is “inactive”.
On to `OCCN(CCO)c1ccccc1`, for which the Potency result is “inactive”.
The same measure, in the same setting: in the case of `OCC(CBr)(CBr)CBr` it was “inactive”.
On the same count and under the same terms, in the case of `O=C1CCCc2ccccc21` it was “inactive”; in that of `COC(C)CCO` (stereo not given), “inactive”; in that of `CCCc1c2oc(C(=O)O)cc(=O)c2cc2c(=O)cc(C(=O)O)n(CC)c12`, “inactive”.
Same read-out and setting: the entry for `CN1CCN(c2c(F)cc3c(=O)c(C(=O)O)cn(CCF)c3c2F)CC1` is “inactive”; for `CC(=O)N[C@@H](CC(C)C)C(=O)O` it is “inactive”.

A further assay is described as follows: qHTS assay to identify small molecule agonists of the NFkB signaling pathway (AID 1159509; active = well fitted curve in the direction sought with a large enough effect in the signal ratio in the repeat runs, not every such curve was filed as active; the % refers to the signal ratio). The conditions noted are these: NFkB-bla ME-180 cells, beta-lactamase FRET ratio, 5 h; series mostly up to 61 µM. In a few lines:
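NFkB-bla ME-180 cells carry a beta-lactamase reporter under an NF-kB response element. They were plated overnight, then exposed to compounds for 5 h at 37 C. Read-out is LiveBLAzer FRET after 1.5 hr at room temperature (405 nm excitation; 460/530 nm emission).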
For the compound `CN(CC1(C)CCCO1)S(=O)(=O)c1ccc(Cl)c(S(N)(=O)=O)c1` (stereo not given), the result was inactive.
The same measure, in the same setting: the entry for `OCc1ccccc1O` is “inactive”; for `CN1C(=O)CC(c2ccccc2)C1=O` (stereo not given) it is “inactive”.
Still for that read-out and setting: in the case of `Cc1c(C(=O)NCCO)[n+](=O)c2ccccc2n1[O-]` it was “inactive”; in that of `O=S(=O)(O)C(F)(F)F`, “inactive”.
The same measure, in the same setting: in the case of `CCCCC1CCC(=O)O1` (stereo not given) it was “inactive”; in that of `CCOc1ccc(NC(N)=O)cc1`, “inactive”.
With `NC/C=C/C(=O)O`, the result was inactive.
Still for that read-out and setting: the entry for `CCCCCCCCCC#N` is “inactive”.
Same read-out and setting: in the case of `CCCCC(=O)O[C@]1(C(=O)CO)[C@H](C)C[C@H]2[C@@H]3CCC4=CC(=O)C=C[C@]4(C)[C@@]3(F)[C@@H](O)C[C@@]21C` it was “inactive”; in that of `CCCCc1ccc2nc(NC(=O)OC)[nH]c2c1`, “inactive”.
The same measure, in the same setting: in the case of `O=C(O)c1ccccc1Nc1cc(Cl)ccc1C(=O)O` it was “inactive”.
Regarding `CCCCCOc1ccc(C2SC(=O)NC2=O)cc1OCC` (stereo not given), the outcome was inactive.
The same measure, in the same setting: the entry for `CC(C)CC(=O)OCc1ccccc1` is “inactive”; for `CC/C=C\CCOC(=O)C(C)C` it is “inactive”; for `CN(CCCN1c2ccccc2CCc2ccccc21)CC(=O)c1ccc(Cl)cc1` it is “inactive”.
On the same count and under the same terms, in the case of `CCNCCO` it was “inactive”.
For `CCCCNc1ccc(C(=O)OCCN(CC)CC)cc1`, the result was inactive.
In the case of `CCOC(=O)NCCC[Si](OCC)(OCC)OCC`, the result was inactive.
The same measure, in the same setting: the entry for `Cc1ccc([N+](=O)[O-])c(N)c1` is “inactive”; for `N#Cc1ccc(C(c2ccc(C#N)cc2)n2cncn2)cc1` it is “inactive”; for `O=C1CCC(C2CCCCC2)CC1` it is “inactive”.
As for `NC(=O)NS(=O)(=O)c1ccc(Cl)cc1`, the result was inactive.
The same measure, in the same setting: the entry for `CCCCCCCCOC(=O)CCCCCCCCC(=O)OCCCCCCCC` is “inactive”.
In the case of `OCCN(CCO)c1ccccc1`, the outcome was inactive.
`OCC(CBr)(CBr)CBr`: the result was inactive.
On the same count and under the same terms, in the case of `CCCNC(C)C(=O)Nc1c(C)csc1C(=O)OC` (stereo not given) it was “inactive”; in that of `CC1=C(O)C(=O)OC1C` (stereo not given), “inactive”; in that of `O=C1CCCc2ccccc21`, “inactive”.
In the case of `COC(C)CCO` (stereo not given), the result was inactive.
Same read-out and setting: in the case of `CCCc1c2oc(C(=O)O)cc(=O)c2cc2c(=O)cc(C(=O)O)n(CC)c12` it was “inactive”.
For `CN1CCN(c2c(F)cc3c(=O)c(C(=O)O)cn(CCF)c3c2F)CC1`, the result was inactive.
Same read-out and setting: in the case of `CC(C)Nc1nc(N)nc(Cl)n1` it was “inactive”; in that of `CC(=O)N[C@@H](CC(C)C)C(=O)O`, “inactive”.
Still for that read-out and setting: in the case of `CCCS(=O)c1ccc2nc(NC(=O)OC)[nH]c2c1` (stereo not given) it was “inactive”; in that of `COc1cc(Cl)ccc1Cl`, “inactive”; in that of `O=C1N(c2ccccc2)c2ccccc2C1(Cc1ccncc1)Cc1ccncc1`, “inactive”.
Same read-out and setting: in the case of `C1CCOC1` it was “inactive”.

A further assay is described as follows: qHTS assay to identify small molecule agonists of the NFkB signaling pathway - cell viability counter screen (AID 1159515). Also: nearly all actives have a fitted effect of over 55% in size. The note with it: NFkB-bla ME-180 viability, CellTiter-Glo luminescence, 5 h; series mostly up to 61 µM. The essentials: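 NFkB-bla ME-180 cells, 2,000/well, were plated overnight at 37 C, 5% CO2, then exposed to compounds in DMSO for 5 hr. After the bla FRET read, CellTiter-Glo was added to the same wells; luminescence was read after 30 min at room temperature.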
Consider `CN(CC1(C)CCCO1)S(=O)(=O)c1ccc(Cl)c(S(N)(=O)=O)c1` (stereo not given), for which the compound was classed as inactive.
For the compound `OCc1ccccc1O`, the call was inactive.
Turning to `CN1C(=O)CC(c2ccccc2)C1=O` (stereo not given), the result was inactive.
The same measure, in the same setting: the entry for `Cc1c(C(=O)NCCO)[n+](=O)c2ccccc2n1[O-]` is “inactive”; for `O=S(=O)(O)C(F)(F)F` it is “inactive”.
On the same count and under the same terms, in the case of `CCCCC1CCC(=O)O1` (stereo not given) it was “inactive”.
With `CCOc1ccc(NC(N)=O)cc1`, the compound was classed as inactive.
The same measure, in the same setting: in the case of `NC/C=C/C(=O)O` it was “inactive”; in that of `CCCCCCCCCC#N`, “inactive”; in that of `CCCCC(=O)O[C@]1(C(=O)CO)[C@H](C)C[C@H]2[C@@H]3CCC4=CC(=O)C=C[C@]4(C)[C@@]3(F)[C@@H](O)C[C@@]21C`, “inactive”.
Same read-out and setting: in the case of `CCCCc1ccc2nc(NC(=O)OC)[nH]c2c1` it was “inactive”; in that of `O=C(O)c1ccccc1Nc1cc(Cl)ccc1C(=O)O`, “inactive”.
Turning to `CCCCCOc1ccc(C2SC(=O)NC2=O)cc1OCC` (stereo not given), the call was inactive.
The same measure, in the same setting: in the case of `CC(C)CC(=O)OCc1ccccc1` it was “inactive”; in that of `CC/C=C\CCOC(=O)C(C)C`, “inactive”.
`CN(CCCN1c2ccccc2CCc2ccccc21)CC(=O)c1ccc(Cl)cc1`: the result was inactive.
Still for that read-out and setting: the entry for `CCNCCO` is “inactive”; for `CCCCNc1ccc(C(=O)OCCN(CC)CC)cc1` it is “inactive”; for `CCOC(=O)NCCC[Si](OCC)(OCC)OCC` it is “inactive”.
As for `Cc1ccc([N+](=O)[O-])c(N)c1`, the compound was classed as inactive.
Same read-out and setting: the entry for `N#Cc1ccc(C(c2ccc(C#N)cc2)n2cncn2)cc1` is “inactive”; for `O=C1CCC(C2CCCCC2)CC1` it is “inactive”; for `NC(=O)NS(=O)(=O)c1ccc(Cl)cc1` it is “inactive”.
The same measure, in the same setting: in the case of `CCCCCCCCOC(=O)CCCCCCCCC(=O)OCCCCCCCC` it was “inactive”; in that of `OCCN(CCO)c1ccccc1`, “inactive”; in that of `OCC(CBr)(CBr)CBr`, “inactive”.
Same read-out and setting: the entry for `CCCNC(C)C(=O)Nc1c(C)csc1C(=O)OC` (stereo not given) is “inactive”; for `CC1=C(O)C(=O)OC1C` (stereo not given) it is “inactive”; for `O=C1CCCc2ccccc21` it is “inactive”.
For `COC(C)CCO` (stereo not given), the result was inactive.
Same read-out and setting: the entry for `CCCc1c2oc(C(=O)O)cc(=O)c2cc2c(=O)cc(C(=O)O)n(CC)c12` is “inactive”.
On the same count and under the same terms, in the case of `CN1CCN(c2c(F)cc3c(=O)c(C(=O)O)cn(CCF)c3c2F)CC1` it was “inactive”.
Turning to `CC(C)Nc1nc(N)nc(Cl)n1`, the compound was classed as inactive.
Regarding `CC(=O)N[C@@H](CC(C)C)C(=O)O`, the call was inactive.
On the same count and under the same terms, the entry for `CCCS(=O)c1ccc2nc(NC(=O)OC)[nH]c2c1` (stereo not given) is “inactive”; for `COc1cc(Cl)ccc1Cl` it is “inactive”.
Same read-out and setting: the entry for `O=C1N(c2ccccc2)c2ccccc2C1(Cc1ccncc1)Cc1ccncc1` is “inactive”; for `C1CCOC1` it is “inactive”.
